In the supplement of paper PMC8728848:
Only a selection was taken, and the strongest signals are over-represented in it overall.

What was measured:
Experiment in all cases: glycan array binding signal (z-score within array); higher = stronger binding
Conditions in all cases: glycan notation: IUPAC condensed, linker removed
[1] = molecular target: Fuc(a1-2)Gal(b1-3)GalNAc(b1-4)[Neu5Ac(a2-3)]Gal(b1-4)Glc
Method in brief: (§1)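 Arrays were curated from the Consortium for Functional Glycomics database, 3228 in total, and kept only where the protein sequence was available. Binding is expressed as a within-array Z-score. This score was averaged across arrays of the same protein sequence at different concentrations or buffers and across linkers, and negative values can be read as non-binding.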

[2] = molecular target: Fuc(a1-2)Gal(b1-3)GlcNAc(b1-3)[Neu5Ac(a2-6)Gal(b1-4)GlcNAc(b1-6)]Gal(b1-4)Glc
Method in brief: as §1

[3] = molecular target: Fuc(a1-2)Gal(b1-4)GlcNAc(b1-3)Gal(b1-4)GlcNAc(b1-2)Man(a1-3)[Fuc(a1-2)Gal(b1-4)GlcNAc(b1-3)Gal(b1-4)GlcNAc(b1-2)Man(a1-6)]Man(b1-4)GlcNAc(b1-4)GlcNAc
Method in brief: as §1

[4] = molecular target: Fuc(a1-2)Gal(b1-4)[Fuc(a1-3)]GlcNAc(b1-3)Gal(b1-4)[Fuc(a1-3)]GlcNAc
Method in brief: as §1

[5] = molecular target: Fuc(a1-2)Gal3S(b1-4)GlcNAc
Method in brief: as §1

[6] = molecular target: Fuc(a1-2)[Gal(a1-3)]Gal(b1-4)GlcNAc(b1-3)[Fuc(a1-2)[Gal(a1-3)]Gal(b1-4)GlcNAc(b1-6)]GalNAc
Method in brief: as §1

[7] = molecular target: Fuc(a1-2)[GalNAc(a1-3)]Gal(b1-3)GalNAc(a1-3)[Fuc(a1-2)]Gal(b1-4)GlcNAc
Method in brief: as §1

[8] = molecular target: Fuc(a1-2)[GalNAc(a1-3)]Gal(b1-3)GlcNAc(b1-6)GalNAc
Method in brief: as §1

[9] = molecular target: Fuc(a1-3)[Gal(b1-4)]GlcNAc(b1-6)GalNAc
Method in brief: as §1

[10] = molecular target: Fuc(a1-3)[Gal3S(b1-4)]GlcNAc6S
Method in brief: as §1

Fuc(a1-4)GlcNAc = molecular target: Fuc(a1-4)GlcNAc
Method in brief: as §1

[11] = molecular target: Gal(a1-3)[Gal(a1-4)]Gal(b1-4)GlcNAc
Method in brief: as §1

Gal(a1-4)Gal(b1-4)GlcNAc = molecular target: Gal(a1-4)Gal(b1-4)GlcNAc
Method in brief: as §1

Gal(b1-3)GlcNAc = molecular target: Gal(b1-3)GlcNAc
Method in brief: as §1

[12] = molecular target: Gal(b1-3)GlcNAc(a1-3)Gal(b1-4)GlcNAc
Method in brief: as §1

[13] = molecular target: Gal(b1-3)GlcNAc(b1-2)Man(a1-3)[Gal(b1-3)GlcNAc(b1-2)Man(a1-6)]Man(b1-4)GlcNAc(b1-4)GlcNAc
Method in brief: as §1

[14] = molecular target: Gal(b1-3)GlcNAc(b1-3)Gal(b1-4)GlcNAc(b1-3)Gal(b1-4)GlcNAc(b1-2)[Gal(b1-3)GlcNAc(b1-3)Gal(b1-4)GlcNAc(b1-3)Gal(b1-4)GlcNAc(b1-6)]Man(a1-6)[Gal(b1-3)GlcNAc(b1-3)Gal(b1-4)GlcNAc(b1-3)Gal(b1-4)GlcNAc(b1-2)Man(a1-3)]Man(b1-4)GlcNAc(b1-4)[Fuc(a1-6)]GlcNAc
Method in brief: as §1

[15] = molecular target: Gal(b1-4)GlcNAc(b1-2)Man(a1-3)Man(b1-4)GlcNAc(b1-4)GlcNAc
Method in brief: as §1

[16] = molecular target: Gal(b1-4)GlcNAc(b1-2)Man(a1-6)[GlcNAc(b1-2)Man(a1-3)]Man(b1-4)GlcNAc(b1-4)GlcNAc
Method in brief: as §1

[17] = molecular target: Gal(b1-4)GlcNAc(b1-3)Gal(b1-4)GlcNAc(b1-2)Man(a1-3)[Gal(b1-4)GlcNAc(b1-3)Gal(b1-4)GlcNAc(b1-2)Man(a1-6)]Man(b1-4)GlcNAc(b1-4)[Fuc(a1-6)]GlcNAc
Method in brief: as §1

[18] = molecular target: Gal(b1-4)GlcNAc(b1-3)Gal(b1-4)GlcNAc(b1-3)Gal(b1-4)GlcNAc(b1-2)Man(a1-3)[Gal(b1-4)GlcNAc(b1-3)Gal(b1-4)GlcNAc(b1-3)Gal(b1-4)GlcNAc(b1-2)Man(a1-6)]Man(b1-4)GlcNAc(b1-4)GlcNAc
Method in brief: as §1

[19] = molecular target: Gal(b1-4)GlcNAc(b1-3)Gal(b1-4)GlcNAc(b1-3)Gal(b1-4)GlcNAc(b1-3)Gal(b1-4)GlcNAc(b1-2)Man(a1-3)[Gal(b1-4)GlcNAc(b1-3)Gal(b1-4)GlcNAc(b1-3)Gal(b1-4)GlcNAc(b1-3)Gal(b1-4)GlcNAc(b1-2)Man(a1-6)]Man(b1-4)GlcNAc(b1-4)GlcNAc
Method in brief: as §1

[20] = molecular target: Gal(b1-4)GlcNAc(b1-3)Gal(b1-4)GlcNAc(b1-3)Gal(b1-4)GlcNAc(b1-3)Gal(b1-4)GlcNAc(b1-2)[Gal(b1-4)GlcNAc(b1-3)Gal(b1-4)GlcNAc(b1-3)Gal(b1-4)GlcNAc(b1-3)Gal(b1-4)GlcNAc(b1-6)]Man(a1-6)[Gal(b1-4)GlcNAc(b1-3)Gal(b1-4)GlcNAc(b1-3)Gal(b1-4)GlcNAc(b1-3)Gal(b1-4)GlcNAc(b1-2)Man(a1-3)]Man(b1-4)GlcNAc(b1-4)[Fuc(a1-6)]GlcNAc
Method in brief: as §1

[21] = molecular target: Gal(b1-4)GlcNAc(b1-3)Gal(b1-4)GlcNAc(b1-3)Gal(b1-4)GlcNAc(b1-3)Gal(b1-4)GlcNAc(b1-3)Gal(b1-4)GlcNAc(b1-2)Man(a1-3)[Gal(b1-4)GlcNAc(b1-3)Gal(b1-4)GlcNAc(b1-3)Gal(b1-4)GlcNAc(b1-3)Gal(b1-4)GlcNAc(b1-3)Gal(b1-4)GlcNAc(b1-2)Man(a1-6)]Man(b1-4)GlcNAc(b1-4)GlcNAc
Method in brief: as §1

[22] = molecular target: Gal(b1-4)GlcNAc(b1-3)Gal(b1-4)GlcNAc(b1-3)Gal(b1-4)GlcNAc(b1-3)Gal(b1-4)GlcNAc(b1-3)Gal(b1-4)GlcNAc(b1-2)[Gal(b1-4)GlcNAc(b1-3)Gal(b1-4)GlcNAc(b1-3)Gal(b1-4)GlcNAc(b1-3)Gal(b1-4)GlcNAc(b1-3)Gal(b1-4)GlcNAc(b1-6)]Man(a1-6)[Gal(b1-4)GlcNAc(b1-3)Gal(b1-4)GlcNAc(b1-3)Gal(b1-4)GlcNAc(b1-3)Gal(b1-4)GlcNAc(b1-3)Gal(b1-4)GlcNAc(b1-2)Man(a1-3)]Man(b1-4)GlcNAc(b1-4)[Fuc(a1-6)]GlcNAc
Method in brief: as §1

[23] = molecular target: Gal(b1-4)GlcNAc(b1-6)GalNAc
Method in brief: as §1

Gal3S(b1-3)GlcNAc = molecular target: Gal3S(b1-3)GlcNAc
Method in brief: as §1

[24] = molecular target: Gal3S(b1-4)[Fuc(a1-3)]GlcNAc
Method in brief: as §1

[25] = molecular target: GalNAc3S(b1-4)[Fuc(a1-3)]GlcNAc
Method in brief: as §1

[26] = molecular target: GlcNAc(b1-3)Gal(b1-4)GlcNAc(b1-3)Gal(b1-4)GlcNAc(b1-3)Gal(b1-4)GlcNAc(b1-3)Gal(b1-4)GlcNAc(b1-2)Man(a1-3)[GlcNAc(b1-3)Gal(b1-4)GlcNAc(b1-3)Gal(b1-4)GlcNAc(b1-3)Gal(b1-4)GlcNAc(b1-3)Gal(b1-4)GlcNAc(b1-2)Man(a1-6)]Man(b1-4)GlcNAc(b1-4)[Fuc(a1-6)]GlcNAc
Method in brief: as §1

[27] = molecular target: GlcNAc(b1-3)[GlcNAc(b1-6)]Gal(b1-4)GlcNAc
Method in brief: as §1

[28] = molecular target: Man(a1-3)[Man(a1-6)]Man(b1-4)GlcNAc(b1-4)GlcNAc
Method in brief: as §1

[29] = molecular target: Man(a1-3)[Man(a1-6)]Man(b1-4)GlcNAc(b1-4)[Fuc(a1-6)]GlcNAc
Method in brief: as §1

Man(a1-6)Man = molecular target: Man(a1-6)Man
Method in brief: as §1

[30] = molecular target: Neu5Ac(a2-3)Gal(b1-3)[Neu5Ac(a2-6)]GalNAc
Method in brief: as §1

[31] = molecular target: Neu5Ac(a2-3)Gal(b1-4)GlcNAc
Method in brief: as §1

[32] = molecular target: Neu5Ac(a2-3)Gal(b1-4)GlcNAc(b1-3)Gal(b1-4)GlcNAc(b1-3)Gal(b1-4)GlcNAc(b1-2)Man(a1-3)[Neu5Ac(a2-3)Gal(b1-4)GlcNAc(b1-3)Gal(b1-4)GlcNAc(b1-3)Gal(b1-4)GlcNAc(b1-2)Man(a1-6)]GalNAc
Method in brief: as §1

[33] = molecular target: Neu5Ac(a2-3)Gal(b1-4)GlcNAc(b1-3)Gal(b1-4)GlcNAc(b1-6)[Gal(b1-3)]GalNAc
Method in brief: as §1

[34] = molecular target: Neu5Ac(a2-3)Gal(b1-4)GlcNAc(b1-6)GalNAc
Method in brief: as §1

[35] = molecular target: Neu5Ac(a2-3)GalNAc(b1-4)GlcNAc
Method in brief: as §1

[36] = molecular target: Neu5Ac(a2-8)Neu5Ac(a2-3)Gal(b1-3)GalNAc(b1-4)[Neu5Ac(a2-3)]Gal(b1-4)Glc
Method in brief: as §1

[37] = molecular target: Neu5Ac(a2-8)Neu5Gc(a2-3)Gal(b1-4)GlcNAc
Method in brief: as §1

[38] = molecular target: Neu5Gc(a2-3)Gal(b1-4)GlcNAc
Method in brief: as §1

[39] = molecular target: Neu5Gc(a2-3)Gal(b1-4)[Fuc(a1-3)]GlcNAc
Method in brief: as §1

B1: PX14343A-bvu-539-29-539 (Bacteroides vulgatus) (protein)
chain: DSLTESSSNTFWQTPDDALMALASCYDALQSNQLYNSDQYSLGPLYMDCISDNGGHFNWSGWMEGYDMAMGIHTPSSSIIGSYWKDCYEVISRCNVLIANIDRVDMDASQKAIYQAEAKTIRALMYINLTMTYQDVPFLTAPLTIDEAECEKTDRAAIVAHVMTDLQDAAEVLPQNASSRGHITKGAALSLLGRVALYNEKWDDAIAAYKQVQGLGYSLDPSYAKLFTQSGETSPEIIFAVRYEGPGMSEGAAFNAHWNTPLEAMNGTIDLADAYYCKDGKPTTDTKIAELNGGGGLDVSKPNPAHFENRDPRLYSTLFVPGMLWNGKGGIDTSASNPYANVYGGAAASLSTVYVYKYFDPTDTSNSWDNGQDFYVVRYAEVLLSLAEAMVQKGGYVYSDVTALVNEVRQRADVNMPTVEEVEGTSLSKDELLEVIKHERRVELAFEGLRLFDLYRWKELDKAVANIENERTMYGLAYEARKFNGERDYVWPLPTAELDTNKKLVQHDLWK
Question: Which results are given for B1?
Answer: glycan array binding signal (z-score) [1]: -0.271; glycan array binding signal (z-score) [2]: -0.213; glycan array binding signal (z-score) [3]: 8.08; glycan array binding signal (z-score) [4]: -0.083; glycan array binding signal (z-score) [5]: -0.406; glycan array binding signal (z-score) [6]: 7.49; glycan array binding signal (z-score) [7]: 0.132; glycan array binding signal (z-score) [8]: -0.292; glycan array binding signal (z-score) [9]: -0.298; glycan array binding signal (z-score) [10]: -0.338; glycan array binding signal (z-score) (Fuc(a1-4)GlcNAc): -0.448; glycan array binding signal (z-score) [11]: 6.76; glycan array binding signal (z-score) (Gal(a1-4)Gal(b1-4)GlcNAc): -0.281; glycan array binding signal (z-score) (Gal(b1-3)GlcNAc): -0.258; glycan array binding signal (z-score) [12]: -0.396; glycan array binding signal (z-score) [13]: 0.765; glycan array binding signal (z-score) [14]: 4.27; glycan array binding signal (z-score) [15]: 8.02; glycan array binding signal (z-score) [16]: -0.116; glycan array binding signal (z-score) [17]: 0.489; glycan array binding signal (z-score) [18]: 1.35; glycan array binding signal (z-score) [19]: 6.18; glycan array binding signal (z-score) [20]: 3.38; glycan array binding signal (z-score) [21]: 2.78; glycan array binding signal (z-score) [22]: 9.28; glycan array binding signal (z-score) [23]: -0.291; glycan array binding signal (z-score) (Gal3S(b1-3)GlcNAc): -0.038; glycan array binding signal (z-score) [24]: -0.121; glycan array binding signal (z-score) [25]: -0.399; glycan array binding signal (z-score) [26]: 0.355; glycan array binding signal (z-score) [27]: -0.27; glycan array binding signal (z-score) [28]: -0.432; glycan array binding signal (z-score) [29]: -0.297; glycan array binding signal (z-score) (Man(a1-6)Man): -0.184; glycan array binding signal (z-score) [30]: 0.662; glycan array binding signal (z-score) [31]: -0.373; glycan array binding signal (z-score) [32]: 8.35; glycan array binding signal (z-score) [33]: -0.244; glycan array binding signal (z-score) [34]: 0.089; glycan array binding signal (z-score) [35]: -0.142; glycan array binding signal (z-score) [36]: -0.102; glycan array binding signal (z-score) [37]: 4.74; glycan array binding signal (z-score) [38]: -0.254; glycan array binding signal (z-score) [39]: -0.404
